Out of some 68,000 compounds screened, about 2,700 (4%) showed an effect of 50% or more. The sample as a whole holds a higher share of strong results than the screen did.
The compounds below were run on Plasmodium berghei (assay: Screen against P. berghei liver stage (PbLuc), transformed with Luciferase, at 2uM). Details: tested at 2 uM.
Format: functional, HepG2
Compound `Cc1nn2cc(CCNC(=O)c3cc(C(C)C)nn3C)nc2s1` has an INHIBITION of -8.8%. In the case of `C=C(C)CN(CC)Cc1nc(CC)no1`, the INHIBITION is reported as 29.39%. For `CCc1nnc2n1CCN(Cc1csc(-c3ccc(C)o3)n1)C2`, the INHIBITION was 58.49%. In the case of `CC(C)Cc1cc(NC(=O)c2ccncc2)n(C)n1`, the INHIBITION is reported as 25.46%. With `CCc1c(C(=O)N2CC(C)OC(C)(C)C2)cnn1-c1ccccn1` (stereo unspecified) the INHIBITION was 24.23%. In the case of `COc1cccc(C(=O)NC(C)CCN2CCOCC2)c1F` (stereo unspecified), the INHIBITION is reported as -22.65%. `O=C(c1ccccc1O)N1CCN(C(=O)C2CCC2)CC1` gave an INHIBITION of 51.31%. For `Cc1noc(C)c1CNCC1COCc2c(-c3ccoc3)nnn2C1` (stereo unspecified), the INHIBITION was 22.84%. Work on `CCN(Cc1cnn(C)c1)C[C@H]1CC[C@@H](Cc2ccc(OC)nc2)O1` yielded an INHIBITION of -6.22%. `Nc1no[n+]([O-])c1C(=O)NCc1cccnc1` gave an INHIBITION of -3.26%. With `CSc1nccc(N2CCC3(CCCN(CCc4ccccc4)C3)C2)n1` (stereo unspecified) the INHIBITION was -31.44%. Work on `Cc1ccc(-c2cc(N)c(=O)n(C(C)C(=O)NCC3CCCCC3)n2)s1` (stereo unspecified) yielded an INHIBITION of -1.07%. Work on `Cc1nn(C)cc1CN1C[C@H]2CC[C@@H](C1)N(Cc1c(C)noc1C)C2=O` yielded an INHIBITION of 35.46%. In the case of `Cc1cc(C)n(NC(=O)c2ccc(Cl)cc2Cl)c(=O)c1`, the INHIBITION is reported as -3.05%. `CC(=O)Nc1ccc(CNCc2ccc(CS(C)(=O)=O)cc2)cc1` gave an INHIBITION of -1.53%. `CN1CCCC2(CC1)CCN(C(=O)CCc1ccccc1F)CC2` gave an INHIBITION of 50.59%. `COC(=O)C(c1cc(F)ccc1F)N(C)C(=O)c1cnc(C)cn1` (stereo unspecified) gave an INHIBITION of 60.09%. For `CN(Cc1ccccc1)C1(C(=O)NC(CO)CO)Cc2ccccc2C1`, the INHIBITION was 31.35%. For `O=C(NC1CCN(c2cc(-n3ccnc3)ncn2)CC1)c1ccncc1`, the INHIBITION was 29.19%. Work on `CC(C)c1nn(C)c(N(C)C)c1CNCc1ccnc(N(C)C)c1` yielded an INHIBITION of 1.36%. `COc1ccc(NC(=O)N2CCC(c3noc(C)n3)CC2)cc1C` gave an INHIBITION of -30.88%. Compound `CNc1nc(CNC(=O)Nc2cccc(C)c2Cl)cs1` has an INHIBITION of 15.4%. With `CCc1ncc2c(n1)CN(CC(=O)Nc1nncs1)CC2` the INHIBITION was 21.12%. Compound `OCCNc1nc(Nc2ccccc2)c2nccnc2n1` has an INHIBITION of 4.64%. For `Cc1nc(C)c(C(=O)NCCNc2ncccc2C(F)(F)F)s1`, the INHIBITION was -90.65%. Compound `Cc1cc(C(=O)N2CCN(CC(O)Cn3cccn3)CC2)c(C)o1` (stereo unspecified) has an INHIBITION of 12.62%. `O=C(NCC1(Sc2ccccc2)CC1)c1cc[nH]n1` showed an INHIBITION of 32.51%. Work on `CCc1nnc2ccc(N3CCN(S(=O)(=O)c4ccc(Cl)s4)CC3)nn12` yielded an INHIBITION of 52.31%. `Fc1cccc(Nc2nc(N3CCCC3)nc3c2CNCC3)c1` gave an INHIBITION of 32.67%. In the case of `Cc1ccsc1CN(C)C(=O)Cn1nc(-c2ccc(F)cc2)oc1=O`, the INHIBITION is reported as 51.99%. For `NC(=O)c1csc(N2CCCC(c3nc4ccccc4[nH]3)C2)n1` (stereo unspecified), the INHIBITION was -41.06%. Work on `CN(C)CC(=O)N1Cc2nc(C(=O)NCc3ccccc3)oc2C1` yielded an INHIBITION of 16.4%. For `CCC1CN(Cc2nnc(C3CC3)o2)CCN1CCOC` (stereo unspecified), the INHIBITION was 66.64%. `CC(C(=O)N1CCOCC1)n1cc(Br)cn1` (stereo unspecified) showed an INHIBITION of 15.05%. Work on `CC(NC(=O)COCC(F)(F)F)c1nnc2n1CCCCC2` (stereo unspecified) yielded an INHIBITION of 15.08%. Compound `Cc1cc(C(=O)N2CCc3nc(C4CCCCN4)ncc3C2)cs1` (stereo unspecified) has an INHIBITION of 12.8%. `O=C(NC1CC1)C1CCN(c2nc3nc[nH]c(=O)c3s2)CC1` was tested, and the INHIBITION was 20.16%. Work on `COc1ccnc(N2CCN(CC(=O)N3CCC(C)CC3)CC2)n1` yielded an INHIBITION of 39.72%. With `CC(C)N1CCOC(Cc2nn3c(Cc4ccccc4)nnc3s2)C1` (stereo unspecified) the INHIBITION was 20.29%. For `CCN(CC)C(CNC(=O)c1ccnc(N(C)C)c1)c1ccsc1` (stereo unspecified), the INHIBITION was 86.89%. In the case of `CO[C@H]1CCN(C(=O)c2cc(C)on2)C[C@@H]1Cc1ccccc1`, the INHIBITION is reported as 59.5%. For `CCn1ccnc1CNCC(c1ccc(C)s1)N1CCOCC1` (stereo unspecified), the INHIBITION was 76.65%. `Fc1cccnc1Oc1cc(F)c(CN2CCCC2)c(Cl)c1` showed an INHIBITION of -42.73%. In the case of `CCC(=O)N1CCC2(CC1)CC(CC(N)=O)c1ccc(F)cc12` (stereo unspecified), the INHIBITION is reported as -10.13%. With `NS(=O)(=O)CCNC(=O)c1nnn(-c2ccccc2)c1C1CC1` the INHIBITION was 2.39%. Compound `Cc1cnn(CC(C)NCc2cccnc2)c1` (stereo unspecified) has an INHIBITION of 8.13%. `CN(C)CCN(Cc1ccsc1)C(=O)C1=NNC(=O)CC1` gave an INHIBITION of 31.51%. Work on `CCOc1nc2cccnc2n(CC(=O)NCCOC)c1=O` yielded an INHIBITION of 74.49%. For `Cc1ccc(CNC(=O)CN2CCN(CC(O)C3CC3)CC2)cc1` (stereo unspecified), the INHIBITION was -10.6%. `CCOc1ccccc1CC(=O)N1C[C@@H](C(=O)O)[C@H](c2ccncc2)C1` was tested, and the INHIBITION was -36.68%. `CNCC[C@H]1CC(C)(C)Oc2ccc(C)cc21` was tested, and the INHIBITION was -7.01%. `Cc1ccc(C2COCCN2C(=O)c2ccsc2)o1` (stereo unspecified) was tested, and the INHIBITION was 16.01%. Work on `CC(O)c1cn(Cc2cccc(C(F)(F)F)c2)nn1` (stereo unspecified) yielded an INHIBITION of 19.08%. With `COc1ccc(CN2CCOC(CCc3ccnc(N)c3)C2)cc1` (stereo unspecified) the INHIBITION was -152.49%. Compound `Cc1cnc(C(C)(C)NC(=O)NCc2ccc(C#N)cc2F)s1` has an INHIBITION of 16.79%. In the case of `CN1C(=O)Cc2cc(-c3csc(CCN4CCOC4=O)n3)ccc21`, the INHIBITION is reported as -35.62%. In the case of `Cc1nc(C)n(CC2CN(Cc3cccc4ccccc34)CCO2)n1` (stereo unspecified), the INHIBITION is reported as -53.98%. Compound `CCc1noc(CS(=O)(=O)Cc2nc(Cc3ccccc3)no2)n1` has an INHIBITION of 34%. Compound `CCCNC(=O)N1CCN(Cc2cc(C)no2)CC1` has an INHIBITION of 26.4%. In the case of `Cc1nc(C)c(C(=O)Nc2cccc(CN3CCC(CO)CC3)c2)o1`, the INHIBITION is reported as -8.84%. In the case of `O=C1NC2(CCN(Cc3ccccc3Cl)CC2)CC1c1ccccc1` (stereo unspecified), the INHIBITION is reported as 5.92%. For `CC(C)c1nccn1C(C)C(=O)NC1CCN(S(C)(=O)=O)CC1` (stereo unspecified), the INHIBITION was 8.13%. For `CC(=O)N(Cc1ncc(C)o1)C1CCN(CCc2cccs2)C1` (stereo unspecified), the INHIBITION was 64.16%. `CNS(=O)(=O)c1ccc(C(=O)NCCc2ccccn2)cc1` showed an INHIBITION of 62.46%. Work on `CN1CCC(N(C)C(=O)CCc2ccc(F)c(F)c2)C1=O` (stereo unspecified) yielded an INHIBITION of 20.14%. `Cc1occc1C(=O)N1CCC(C(O)c2ccc(Cl)cc2)CC1` (stereo unspecified) showed an INHIBITION of 59.03%.

Source: ChEMBL document CHEMBL4513216, “Probing the Open Global Health Chemical Diversity Library for Multistage-Active Starting Points for Next-Generation Antimalarials” (ACS Infect Dis, 2020)
